# Measurements: publication PMC8384837, “Expanding the binding specificity for RNA recognition by a PUF domain”
# Changes are numbered by the printed parent chain.
# How the values were obtained:
# Assay in all cases: yeast three-hybrid, YBZ-1, SC-Leu-His + 0.5 mM 3-AT, 4 days
# Conditions in all cases: tags: N-Gal4 AD-HA kept; label: inside an RPR1-promoter hybrid RNA with tandem MS2 sites; ssRNA
# PUM1 PUF domain R5-GTR = PUM1 PUF domain R5-GTR (Homo sapiens, UniProt Q14671 828-1176, C1007G;R1008T;Q1011R)
# How it was run: (§1)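 The interaction score is the logarithmic change in variant frequency from input to selection. It uses log2, with a pseudocount of 1 for absent variants, and frequencies came from PCR-amplified, Illumina-sequenced repeat regions. The libraries were Pumilio-1 PUF domains randomized at the three base-contacting residues per repeat, co-expressed with matching RNA elements in strain YBZ-1 (LexA–MS2 coat fusion, HIS3 reporter). Plating lasted four days on SC-Leu (input) or SC-Leu-His + 0.5 mM 3-AT (selection).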
# PUM1 PUF domain R5-SKN = PUM1 PUF domain R5-SKN (Homo sapiens, UniProt Q14671 828-1176, C1007S;R1008K;Q1011N)
# How it was run: as §1
# PUM1 PUF domain R6-VFH = molecular target: T1, PUM1 PUF domain R6-VFH (Homo sapiens, UniProt Q14671 828-1176, N1043V;Y1044F;Q1047H)
# T1 sequence: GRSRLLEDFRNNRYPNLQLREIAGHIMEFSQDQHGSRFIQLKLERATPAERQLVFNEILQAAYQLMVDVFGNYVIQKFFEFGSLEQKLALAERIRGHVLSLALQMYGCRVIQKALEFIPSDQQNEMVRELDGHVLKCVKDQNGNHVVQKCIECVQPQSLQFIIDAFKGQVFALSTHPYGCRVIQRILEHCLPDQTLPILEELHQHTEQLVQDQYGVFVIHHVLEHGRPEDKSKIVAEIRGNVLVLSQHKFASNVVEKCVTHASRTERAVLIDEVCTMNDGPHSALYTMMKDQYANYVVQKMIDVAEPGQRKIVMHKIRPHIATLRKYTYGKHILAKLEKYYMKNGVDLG
# How it was run: as §1
# PUM1 PUF domain R6-LWE = molecular target: T2, PUM1 PUF domain R6-LWE (Homo sapiens, UniProt Q14671 828-1176, N1043L;Y1044W;Q1047E)
# T2 sequence: T1 sequence with V216L, F217W, H220E
# How it was run: as §1
# PUM1 PUF domain R3-RSV = PUM1 PUF domain R3-RSV (Homo sapiens, UniProt Q14671 828-1176, C935R;R936S;Q939V)
# How it was run: as §1
# PUM1 PUF domain R2-LFL = PUM1 PUF domain R2-LFL (Homo sapiens, UniProt Q14671 828-1176, N899L;Y900F;Q903L)
# How it was run: as §1
# PUM1 PUF domain R8-RYV = PUM1 PUF domain R8-RYV (Homo sapiens, UniProt Q14671 828-1176, N1122R;Q1126V)
# How it was run: as §1
# PUM1 PUF domain R8-PYY = PUM1 PUF domain R8-PYY (Homo sapiens, UniProt Q14671 828-1176, N1122P;Q1126Y)
# How it was run: as §1
# PUM1 PUF domain R6-FWT = molecular target: T3, PUM1 PUF domain R6-FWT (Homo sapiens, UniProt Q14671 828-1176, N1043F;Y1044W;Q1047T)
# T3 sequence: T1 sequence with V216F, F217W, H220T
# How it was run: as §1
# PUM1 PUF domain R4-EHI = PUM1 PUF domain R4-EHI (Homo sapiens, UniProt Q14671 828-1176, N971E;Q975I)
# How it was run: as §1
sequence,measurement,setting,value
GGCUAGAACUAGUGGAUCCCCCGGCGCCCGGCGGCUCGAGCCCGGGUAAGUGUCAAUAGUCUGCAUGCCGCCGGGCGCCAUGCCUGCAGGUCGACUCUAGAAAACAUG,binding signal,PUM1 PUF domain R5-GTR,4.92 log2 enrichment (interaction score)
same,binding signal,PUM1 PUF domain R5-SKN,1.73 log2 enrichment (interaction score)
GGCUAGAACUAGUGGAUCCCCCGGCGCCCGGCGGCUCGAGCCCGGGUAAGUGAAAAUAGUCUGCAUGCCGCCGGGCGCCAUGCCUGCAGGUCGACUCUAGAAAACAUG,binding signal,PUM1 PUF domain R6-VFH,3.39 log2 enrichment (interaction score)
same,binding signal,PUM1 PUF domain R6-LWE,3.79 log2 enrichment (interaction score)
GGCUAGAACUAGUGGAUCCCCCGGCGCCCGGCGGCUCGAGCCCGGGUAAGUGUAAUUAGUCUGCAUGCCGCCGGGCGCCAUGCCUGCAGGUCGACUCUAGAAAACAUG,binding signal,PUM1 PUF domain R3-RSV,3.06 log2 enrichment (interaction score)
GGCUAGAACUAGUGGAUCCCCCGGCGCCCGGCGGCUCGAGCCCGGGUAAGUGUAAAAAGUCUGCAUGCCGCCGGGCGCCAUGCCUGCAGGUCGACUCUAGAAAACAUG,binding signal,PUM1 PUF domain R2-LFL,5.51 log2 enrichment (interaction score)
GGCUAGAACUAGUGGAUCCCCCGGCGCCCGGCGGCUCGAGCCCGGGUAAGCGUAAAUAGUCUGCAUGCCGCCGGGCGCCAUGCCUGCAGGUCGACUCUAGAAAACAUG,binding signal,PUM1 PUF domain R8-RYV,6.01 log2 enrichment (interaction score)
same,binding signal,PUM1 PUF domain R8-PYY,3.73 log2 enrichment (interaction score)
GGCUAGAACUAGUGGAUCCCCCGGCGCCCGGCGGCUCGAGCCCGGGUAAGUGUUAAUAGUCUGCAUGCCGCCGGGCGCCAUGCCUGCAGGUCGACUCUAGAAAACAUG,binding signal,PUM1 PUF domain R5-SKN,2.59 log2 enrichment (interaction score)
GGCUAGAACUAGUGGAUCCCCCGGCGCCCGGCGGCUCGAGCCCGGGUAAGUGUAAAUAGUCUGCAUGCCGCCGGGCGCCAUGCCUGCAGGUCGACUCUAGAAAACAUG,binding signal,PUM1 PUF domain R6-FWT,4.41 log2 enrichment (interaction score)
same,binding signal,PUM1 PUF domain R8-RYV,4.92 log2 enrichment (interaction score)
same,binding signal,PUM1 PUF domain R4-EHI,3.46 log2 enrichment (interaction score)
same,binding signal,PUM1 PUF domain R8-PYY,2.84 log2 enrichment (interaction score)
